Test results: PubChem BioAssay AID1159580 (chemical genetic matrix, 2015)
Out of some 5,500 compounds screened, about 2,000 (36%) were called active. Another 18% or so got no clear call; they are omitted. No stated cut-off is given here; in the data, active means normalized growth mostly below about 0.91 (no sharp cut-off); inconclusive means no clear call, values can overlap the other calls; inactive means mostly above about 0.92. The list shows a part of the results.

Test: chemical genetic growth profiling, strain panel (AID 1159580);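 further: tested at 20 µM; growth read once vehicle control cultures reached saturation at 30 °C; 1 = growth at the plate median or of vehicle wells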
Conditions: S. cerevisiae deletion strains, growth OD
[1] = locus YDL101C, strain DUN1, stronger effect = lower value
[2] = locus YHR030C, strain SLT2, stronger effect = lower value

Measured: normalized growth

N/C(=N\OC(=O)c1ccno1)c1ccc(C(F)(F)F)cc1
inactive: locus YAL013W, strain DEP1, stronger effect = lower value 0.951 | locus YBR229C, strain ROT2, stronger effect = lower value 0.992 | locus YCL061C, strain MRC1, stronger effect = lower value 0.974 | [1] 1.02 | locus YDR150W, strain NUM1, stronger effect = lower value 0.978 | locus YEL061C, strain CIN8, stronger effect = lower value 1 | locus YGR078C, strain PAC10, stronger effect = lower value 0.971 | locus YGR229C, strain SMI1, stronger effect = lower value 1.02 | [2] 0.888 | locus YHR087W, strain rtc3, stronger effect = lower value 0.966 | locus YJL187C, strain SWE1, stronger effect = lower value 0.993 | locus YJR043C, strain POL32, stronger effect = lower value 0.988 | locus YJR075W, strain HOC1, stronger effect = lower value 1.01 | locus YKL190W, strain CNB1, stronger effect = lower value 1.01 | locus YLR039C, strain RIC1, stronger effect = lower value 0.91 | locus YLR058C, strain SHM2 (second series), stronger effect = lower value 0.988 | locus YLR085C, strain ARP6, stronger effect = lower value 1.06 | locus YLR262C, strain YPT6, stronger effect = lower value 0.944 | locus YML094W, strain GIM5, stronger effect = lower value 0.95 | locus YMR219W, strain ESC1, stronger effect = lower value 0.996 | locus YMR263W, strain SAP30, stronger effect = lower value 0.98 | locus YMR307W, strain GAS1, stronger effect = lower value 1.17 | locus YNL153C, strain GIM3, stronger effect = lower value 0.973 | locus YNL298W, strain CLA4 (second series), stronger effect = lower value 0.949 | locus YNL322C, strain KRE1, stronger effect = lower value 0.987 | locus YNR030W, strain Alg12, stronger effect = lower value 0.939 | locus YOL006C, strain TOP1, stronger effect = lower value 0.939 | locus YPL055C, strain LGE1, stronger effect = lower value 0.839 | locus YPL241C, strain CIN2, stronger effect = lower value 1.03 | locus YPR135W, strain CTF4, stronger effect = lower value 0.82

Cc1cc(C(=O)O/N=C(/N)c2ccc([N+](=O)[O-])o2)no1
inactive: locus YAR019C, strain CDC15, stronger effect = lower value 0.961 | locus YBL105C, strain PKC1, stronger effect = lower value 0.968 | locus YBR135W, strain CKS1, stronger effect = lower value 0.963 | locus YBR136W, strain MEC1, stronger effect = lower value 0.962 | locus YBR160W, strain CDC28, stronger effect = lower value 0.951 | locus YDL017W, strain CDC7, stronger effect = lower value 0.963 | locus YDL028C, strain MPS1, stronger effect = lower value 0.931 | [1] 0.964 | locus YDL108W, strain KIN28, stronger effect = lower value 0.949 | locus YDL132W, strain cdc53, stronger effect = lower value 0.968 | locus YDL214C, strain PRR2, stronger effect = lower value 0.887 | locus YDR052C, strain DBF4, stronger effect = lower value 0.919 | locus YDR054C, strain cdc34, stronger effect = lower value 0.991 | locus YDR226W, strain ADK1, stronger effect = lower value 0.927 | locus YDR477W, strain SNF1, stronger effect = lower value 0.918 | locus YER123W, strain YCK3, stronger effect = lower value 0.87 | locus YER133W, strain GLC7, stronger effect = lower value 0.963 | locus YFL009W, strain cdc4, stronger effect = lower value 0.97 | locus YFL029C, strain CAK1, stronger effect = lower value 0.965 | locus YFR003C, strain YPI1, stronger effect = lower value 0.955 | locus YFR019W, strain FAB1, stronger effect = lower value 0.877 | locus YFR028C, strain CDC14, stronger effect = lower value 0.938 | locus YGR040W, strain KSS1, stronger effect = lower value 0.848 | locus YGR052W, strain FMP48, stronger effect = lower value 0.869 | locus YHR079C, strain IRE1, stronger effect = lower value 0.832 | locus YHR082C, strain KSP1, stronger effect = lower value 0.892 | locus YHR205W, strain SCH9, stronger effect = lower value 0.745 | locus YIL147C, strain SLN1, stronger effect = lower value 0.946 | locus YJL095W, strain BCK1, stronger effect = lower value 0.796 | locus YJL128C, strain PBS2, stronger effect = lower value 0.895 | locus YJL157C, strain FAR1, stronger effect = lower value 0.914 | locus YJR016C, strain ILV3, stronger effect = lower value 0.953 | locus YJR066W, strain TOR1 (second series), stronger effect = lower value 0.822 | locus YJR066W, strain TOR1, stronger effect = lower value 0.809 | locus YKL048C, strain ELM1, stronger effect = lower value 0.831 | locus YKL067W, strain YNK1, stronger effect = lower value 0.868 | locus YKL101W, strain HSL1, stronger effect = lower value 0.83 | locus YKL193C, strain SDS22, stronger effect = lower value 0.962 | locus YKL203C, strain TOR2, stronger effect = lower value 0.99 | locus YLR133W, strain CKI1, stronger effect = lower value 0.894 | locus YLR403W, strain SFP1, stronger effect = lower value 0.927 | locus YML070W, strain DAK1, stronger effect = lower value 0.846 | locus YMR001C, strain CDC5, stronger effect = lower value 0.963 | locus YMR205C, strain PFK2 (second series), stronger effect = lower value 0.938 | locus YMR277W, strain FCP1, stronger effect = lower value 0.941 | locus YNL006W, strain LST8, stronger effect = lower value 0.979 | locus YNL020C, strain ARK1, stronger effect = lower value 0.885 | locus YNL161W, strain CBK1, stronger effect = lower value 0.967 | locus YNL183C, strain NPR1, stronger effect = lower value 0.898 | locus YNL207W, strain RIO2, stronger effect = lower value 0.948 | locus YNL222W, strain SSU72, stronger effect = lower value 0.957 | locus YNL307C, strain MCK1 (second series), stronger effect = lower value 0.825 | locus YOL078W, strain AVO1, stronger effect = lower value 0.952 | locus YOL136C, strain PFK27, stronger effect = lower value 0.873 | locus YOR061W, strain CKA2, stronger effect = lower value 0.866 | locus YOR119C, strain RIO1, stronger effect = lower value 0.888 | locus YOR329C, strain SCD5, stronger effect = lower value 0.965 | locus YPL031C, strain PHO85, stronger effect = lower value 0.92 | locus YPL153C, strain RAD53, stronger effect = lower value 0.949 | locus YPL204W, strain HRR25, stronger effect = lower value 0.946 | locus YPL209C, strain IPL1, stronger effect = lower value 0.964 | locus YPR025C, strain CCL1, stronger effect = lower value 0.97 | locus YPR106W, strain ISR1, stronger effect = lower value 0.936 | locus YPR111W, strain DBF20, stronger effect = lower value 0.896 | strain NNK1, stronger effect = lower value 0.94 | strain TSCII, stronger effect = lower value 0.965
active: locus YGR092W, strain DBF2, stronger effect = lower value 0.178 | [2] 0.218 | locus YLR113W, strain HOG1, stronger effect = lower value 0.757 | locus YOR231W, strain MKK1, stronger effect = lower value 0.567 | locus YPL256C, strain CLN2, stronger effect = lower value 0.741
